BoNT-F LC inh – blocks Botulinum neurotoxin F light chain protease; Multiplex microsphere protease cleavage assay, flow cytometry; AID 588497; inhibition, % at 10 µM; actives 0.22% (n = 360,000); in the data active = inhibition above about 35%, passing the limit was not always enough; inconclusive = no clear call, values can overlap the other calls; also: plate controls were buffer without enzyme for full effect and enzyme alone for no effect
Anthrax LF prot – anthrax lethal factor protease inhibition. P15917. multiplex microsphere protease cleavage assay, LF. inhibition, % at 10 µM. actives 0.12% (n = 360,000). AID 588501; also: plate controls were buffer without enzyme for full effect and enzyme alone for no effect
Target sequence (P15917 whole entry, looked up): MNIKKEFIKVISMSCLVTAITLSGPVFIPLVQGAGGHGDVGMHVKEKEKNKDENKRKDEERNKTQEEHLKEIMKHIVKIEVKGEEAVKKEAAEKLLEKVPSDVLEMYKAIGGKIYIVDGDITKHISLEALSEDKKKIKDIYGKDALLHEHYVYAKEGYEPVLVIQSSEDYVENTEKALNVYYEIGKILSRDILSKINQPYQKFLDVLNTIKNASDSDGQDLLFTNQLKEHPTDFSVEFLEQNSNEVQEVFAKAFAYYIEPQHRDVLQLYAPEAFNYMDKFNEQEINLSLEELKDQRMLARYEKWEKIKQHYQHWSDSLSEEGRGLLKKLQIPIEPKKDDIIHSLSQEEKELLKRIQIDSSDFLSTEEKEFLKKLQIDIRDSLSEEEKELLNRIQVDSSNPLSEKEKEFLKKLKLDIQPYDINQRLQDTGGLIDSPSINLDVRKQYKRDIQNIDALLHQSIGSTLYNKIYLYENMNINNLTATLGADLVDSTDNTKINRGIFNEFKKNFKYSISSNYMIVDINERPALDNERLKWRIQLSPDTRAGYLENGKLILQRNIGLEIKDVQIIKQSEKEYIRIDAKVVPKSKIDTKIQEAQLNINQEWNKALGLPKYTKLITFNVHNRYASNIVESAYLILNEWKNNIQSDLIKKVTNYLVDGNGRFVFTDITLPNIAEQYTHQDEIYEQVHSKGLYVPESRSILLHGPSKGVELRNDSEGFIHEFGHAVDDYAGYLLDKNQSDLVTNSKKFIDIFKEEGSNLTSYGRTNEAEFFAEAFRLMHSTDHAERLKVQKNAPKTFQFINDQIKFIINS
BoNT-A LC inh2 – BoNT A light chain protease inhibition | inhibition, % at 10 µM | multiplex microsphere protease substrate cleavage, flow cytometry | actives 0.17% (n = 360,000) | AID 588499; also: plate controls were buffer without enzyme for full effect and enzyme alone for no effect
Bead autofluor – flagged as autofluorescent in microsphere protease counterscreen; compound autofluorescence counterscreen, microsphere flow cytometry; stronger effect = higher value; fluorescence intensity (no concentration beside the values); actives 3.1% (n = 360,000); AID 624483; in the data active = fluorescence intensity above about 16000; inconclusive = no clear call, values can overlap the other calls
SSB-PriA inh – blocks PriA binding to SSB C-terminal tail | inhibition, % at 33 µM | actives 0.6% (n = 430,000) | AlphaScreen SSBct-PriA binding, biotinylated peptide; in the data active = inhibition mostly above about 37%, no sharp cut-off; inactive = mostly below about 20%;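 also: plate controls were negative control peptide for no effect and reference peptide for full effect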
The depositor's hits bear a star; i = inactive; ? = inconclusive; . = no result shown. Sampled rows, rich in hits. Any-hit rate of the full collection: about 3.1%. Rule as the data show it, unless noted: active = inhibition above about 30%; inconclusive = no clear call, values can overlap the other calls; inactive = below that.

SMILES | BoNT-F LC inh | Anthrax LF prot | BoNT-A LC inh2 | Bead autofluor | SSB-PriA inh
O=C(NCCc1ccccc1F)C1CCCN1S(=O)(=O)c1ccc2ccccc2c1 (stereo not given) | -3 | -4 | 0 | 20558* | -10
Cc1ccccc1C(C(=O)NC1CCCC1)N(C(=O)Cc1cccs1)c1ccc2c(c1)OCCO2 (stereo not given) | -2 | -7 | 0 | 4286 | -3
COc1cc2[nH]c(=S)n(N(C(C)=O)C(C)=O)c(=O)c2cc1OC | 1 | 0 | 2 | 22631* | -13
CCCc1nc2c(C)ccc(C)c2c(N)c1CC | 1 | -7 | ? | 22777* | -7
CC(C)c1ccc(C(=O)Nc2ccc(S(=O)(=O)NC3=NCCCCC3)cc2)cc1 | -7 | 0 | 0 | 3882 | .
CO/N=C/c1ccc(Sc2ccccc2)c([N+](=O)[O-])c1 | 2 | -4 | -1 | 2324 | .
CCOC(=O)N1CCN(C(CC(=O)OC)C(=O)OC)CC1 (stereo not given) | . | . | . | . | 76*
CC(O)/C=C/c1ccc2ccccc2n1 (stereo not given) | -6 | -4 | -3 | 17160* | -2
CCOc1ccc2nc(Nc3nc(CSc4nnnn4-c4ccccc4)cc(=O)[nH]3)nc(C)c2c1 | 1 | 3 | ? | 20506* | -14
CN(C)c1ccc(-n2cccc2/C=C/[N+](=O)[O-])cc1 | -2 | 9 | 3 | 3705 | 1
O=S(=O)(NC1CCN(c2nccs2)CC1)c1ccc2c(c1)OCCO2 | . | . | . | . | -6
Cn1nnnc1SCc1ccccc1F | -1 | -1 | 0 | 22071* | -7
COc1ccccc1OC(C)C(=O)Nc1nc(-c2ccc(S(=O)(=O)N3CCOCC3)cc2)cs1 (stereo not given) | -6 | -2 | ? | 23958* | -4
CC1(C)C(=O)OC(c2ccccc2)C(C)(C)C1=O (stereo not given) | ? | 20 | ? | 4632 | -12
O=C1c2ccccc2C(=O)N1CCC(=O)N1CCc2ccccc21 | 3 | -6 | 1 | 22459* | -11
Cc1ccc(-c2ccc(CCC(=O)O)n2CC2CCCO2)cc1 (stereo not given) | -4 | 1 | ? | 22736* | 8
O=C(NN=Cc1cc(O)ccc1Br)c1cccnc1 | . | . | . | . | 46*
CS(=O)(=O)Nc1ccccc1C(=O)Nc1ccccc1Cl | -1 | -4 | -1 | 2298 | -2
Cc1ccc(CNC(=O)Nc2cccc(C)c2)cc1 | -6 | -3 | 0 | 2262 | -6
CSc1cccc2sc(NC(=O)[C@@H]3CCCN3S(C)(=O)=O)nc12 | . | . | . | . | 8
O=C(Cn1nc(C(=O)Nc2ccccc2)ccc1=O)NCc1ccc2c(c1)OCO2 | . | . | . | . | 7
COc1ccc(-c2noc(CSc3nc4ccsc4c(=O)[nH]3)n2)c(OC)c1 | . | . | . | . | 4
COCCCn1c(C(C)C)nc2oc3cc(OC)ccc3c(=O)c2c1=O | 1 | 0 | -1 | 20914* | -3
Cn1nnn(-c2ccc(NC(=O)CCc3ccccc3)cc2)c1=O | . | . | . | . | -10
CN(C)CCNc1nc2sc3c(c2c(=O)n1-c1ccc(F)cc1)CCCCC3 | -30 | -8 | 2 | 4547 | 5
SMILES | BoNT-F LC inh | Anthrax LF prot | BoNT-A LC inh2 | Bead autofluor | SSB-PriA inh
Cc1ccc(C2=N/C(=C\c3cccs3)C(=O)N2Nc2ccccc2)cc1 | 51* | 64* | 120* | 2321 | 5
CCCCNC(=O)NC12CC3CC(CC(C3)C1)C2 | -4 | 0 | -1 | 2272 | -2
CC(=O)Nc1cccc(C(=O)OC(C(=O)c2ccc(C)c(C)c2)c2ccccc2)c1 (stereo not given) | -2 | -13 | -1 | 19826* | 13
CN(C)c1cccc(C(=O)NCC2CCN(c3nccnc3C#N)CC2)c1 | . | . | . | . | -9
COc1ccc(/C=N/n2c(C)nc3sc(C)c(C)c3c2=O)cc1 | 38* | ? | 8 | 3518 | i
CCc1ccc(-c2nc(CN3CCCC(C(=O)NCCc4ccc(OC)c(OC)c4)C3)c(C)o2)cc1 (stereo not given) | 2 | -6 | ? | 21829* | 7
O=C(NC1CC1)c1cccc2c1C(=O)c1ccc(N3CCC(Cc4ccccc4)CC3)cc1S2(=O)=O | 16 | 16 | 11 | 4605 | -10
O=C(O)c1ccccc1C(=O)NCc1cccnc1 | 2 | -3 | 0 | 2396 | -11
COc1ccc(Nc2c([N+](=O)[O-])ccc3c2=NC2(CCCCC2)N=3)cc1 | -16 | -7 | 1 | 3704 | 76*
CCOC(=O)/C(C(N)=NCc1ccco1)=C(/O)c1ccccc1 | -2 | -1 | 0 | 23453* | .
COCCn1c(C)cc2c(c1=O)C(c1ccccc1F)C(C#N)=C(N)O2 (stereo not given) | 0 | 0 | 1 | 20039* | -6
COC(=O)c1cc(C(=O)c2ccc(Cl)cc2Cl)cn1C | 0 | -2 | ? | 21700* | -3
O=C(NCCNc1ccc(Nc2ccccn2)nn1)[C@@H]1CCCO1 | . | . | . | . | 52*
Cc1ccc(C)c(S(=O)(=O)Nc2ccc(Cl)c(N3CCCS3(=O)=O)c2)c1 | . | . | . | . | 8
O=C(CCc1ccccc1Br)NCC(O)(c1ccccc1)C1CC1 (stereo not given) | . | . | . | . | -14
Nc1nc(CSc2ncn(-c3ccccc3)n2)cs1 | 5 | 1 | 4 | 22447* | 14
O=C(NCCn1ccnc1-c1ncccn1)NCc1ccc(Cl)cc1 | . | . | . | . | 32
COc1ccc(-n2cc3c(-c4cccc(Br)c4)nnc(C)c3n2)cc1 | 31 | 17 | 8 | 48432* | -4
COc1cc2nc(C3CCC3)nc(N3CCN(c4ccccc4OC)CC3)c2cc1OC | 7 | -1 | 1 | 2435 | 39*
COc1cccc(OCCn2ccnc2)c1 | 0 | -3 | 0 | 23533* | -2
CC(NC(=O)Nc1ccc2c(c1)OCO2)C1CCCO1 (stereo not given) | 2 | -1 | 1 | 23219* | -4
CCCN1CCN(C(c2cc3cc(OCC)ccc3[nH]c2=O)c2nnnn2C2CCCCC2)CC1 (stereo not given) | 5 | -2 | ? | 22710* | -3
O=C(c1ccccc1)c1cn(CC(=O)N2CCCc3ccccc32)c2ccccc12 | -8 | 1 | -1 | 10702 | 1
Cc1ccc(-n2nc3c4c(cccc4c2=O)-c2ccccc2-3)cc1 | 9 | 1 | 8 | 19852* | -7
CC(C)(C)C(=O)OCc1cn(-c2ccccc2)nn1 | -1 | 2 | 0 | 9925 | 1
SMILES | BoNT-F LC inh | Anthrax LF prot | BoNT-A LC inh2 | Bead autofluor | SSB-PriA inh
O=C(Cc1cc(=O)[nH]c(SCc2ccccc2)n1)N1CCc2ccccc2C1 | . | . | . | . | -18
O=C(NCc1cccs1)C1CCN(c2ccc(-n3cccn3)nn2)CC1 | . | . | . | . | -12
CC(C)C(=O)c1cn(CC(=O)N2CCCc3ccccc32)c2ccccc12 | 1 | -2 | ? | 23272* | -2
CC(=O)N1CCC(CN2CCC(N(C)C)CC2)CC1 | . | . | . | . | -2
CC(C)NN | . | . | . | . | 5
Cc1cccc(N=Nc2ccc(N(C)C)cc2)c1 | 0 | -5 | -1 | 5056 | 55*
CCOC(=O)c1cc(C(=O)Nc2ccc(C)c(F)c2)nn1C | -6 | -2 | -3 | 21479* | -14
C=CCNC(=O)CSc1nnc(-c2cccs2)o1 | 0 | -2 | 0 | 2089 | -6
